These results are taken from article PMC5540273 (PLoS ONE, 2017).

SMILES strings stand for the structures.
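Further: KINOMEscan kinase panel screen.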

The first assay concerns T1, PIP5K2C.
T1 construct: gene PIP4K2C
The note with it: concentration: 1 μM, replicates: in singlicate; n = 1.
With `Cc1cccc(-c2nc(-c3ccc(S(C)(=O)=O)cc3)sc2-c2ccncc2)c1`, the “%Inh” value was determined as 0%.

For the compound `Cc1ccc(NC(=O)c2ccnc(N3CCN(C)CC3)c2)cc1-c1ccc(C(=O)NCC2CC2)cc1` [GW775604], the “%Inh” value was 0%.

`COc1ccc(COc2cc(-n3cnc4ccccc43)sc2C(N)=O)cc1` [GSK1024304]: the “%Inh” value is 3%.

With `Fc1ccc(-c2ncn(CCCN3CCOCC3)c2-c2ccccn2)cc1` [SB-211742], the “%Inh” value is 27%.

For the compound `CCCCCc1nc2c(N)ncnc2n1CCCCC` [SKF-97255], the “%Inh” value worked out at 0%.

For `N#Cc1c(N2CCOCC2)sc(-c2ccn[nH]2)c1-c1ccc(Cl)cc1`, the “%Inh” value is on record as 0%.

In the case of `O=C(Nc1cccc(-c2nn3ncccc3c2-c2ccnc(Nc3cccc(C(F)(F)F)c3)n2)c1)c1c(F)cccc1F` [GSK299495], the “%Inh” value is 68%.

`CC(=O)Nc1ccc(COc2ccc(Nc3ccnc4cc(-c5ccccn5)ccc34)cc2)cc1.Cl` [GW440148]: the “%Inh” value was 23%.

As for `c1ccc(-c2cc(-c3c[nH]nc3-c3ccccn3)ccn2)cc1` [GW576604], the “%Inh” value worked out at 30%.

Take `O=C(c1ccc(-c2cc(-c3c[nH]nc3-c3ccccn3)ccn2)cc1)N1CCOCC1` [GW812171]: the “%Inh” value is listed as 67%.

As for `Nc1nc(-c2ccc3c(N)n[nH]c3c2)cc(N2CCCC2)n1` [GSK2227430], the “%Inh” value is 0%.

As for `COc1ccc(Nc2nccc(N3CCC(NC(=O)Nc4cccc(C(C)=O)c4)C3)n2)cc1` (centres unmarked) [GSK1379731], the “%Inh” value is on record as 3%.

As to `O=C1Cc2cc(Nc3nc(NCc4cccc(S(=O)(=O)C(F)(F)F)c4)ncc3C(F)(F)F)ccc2N1`, the “%Inh” value stood at 0%.

Take `Cc1cccc(Cn2ccn3c(=O)cc(N4CCOCC4)nc23)c1` [GSK2297542]: the “%Inh” value stood at 6%.

Take `O=c1cc(N2CCOCC2)nc2n(Cc3cccc(F)c3)ccn12` [GSK2297430]: the “%Inh” value is recorded as 0%.

Turning to `Cc1nnc(-c2ccc3occ(-c4ccc(C(C)O)cc4)c3c2)o1` (centres unmarked), the “%Inh” value was found to be 17%.

Turning to `O=c1cc(N2CCOCC2)nc2n(Cc3cccc4ccccc34)ccn12` [GSK2333389], the “%Inh” value was found to be 0%.

Consider `Fc1ccc(-c2ncn(CCCN3CCOCC3)c2-c2cccnc2)cc1` [SB-211743], for which the “%Inh” value is reported as 0%.

For `Cc1ccc(C(=O)NCC(N)=O)cc1-n1c(C)cc(OCc2ccc(F)cc2F)c(Br)c1=O`, the “%Inh” value turned out to be 31%.

As for `Cn1ccc2ncnc(Oc3ccc(NC(=O)Nc4ccncc4)c(Cl)c3)c21`, the “%Inh” value is recorded as 0%.

Regarding `COc1ccc(Nc2ncc(C#N)c(Nc3ccccc3C(N)=O)n2)cc1N1CCN(C)CC1.Cl` [GSK1558669], the “%Inh” value was 90.6%.

On to `COc1ccc(S(=O)(=O)NC2CCN(c3cc(C)nc(Nc4cccc(C#N)c4)n3)CC2)cc1.O=C(O)C(F)(F)F` [GSK1653539], for which the “%Inh” value was found to be 37%.

Take `c1ccc(-c2n[nH]cc2-c2ccnc3ccccc23)nc1` [GW271431]: the “%Inh” value was determined as 4%.

With `Nc1nccc(-c2c(-c3ccc(F)cc3)ncn2C2CCN(CC(F)(F)F)CC2)n1` [SB-236560], the “%Inh” value was found to be 60%.

Consider `COc1cc2ncn(-c3cc(OCc4sccc4Cl)c(C(N)=O)s3)c2cc1OC` [GSK448459], for which the “%Inh” value was determined as 50%.

Turning to `O=c1cc(N2CCOCC2)nc2n(Cc3cccc(Cl)c3Cl)c(C3CC3)nn12` [GSK2358994], the “%Inh” value is given as 0%.

Turning to `CCc1nc(-c2cccc(C)c2)c(-c2ccnc(NCc3ccccc3)c2)s1`, the “%Inh” value amounted to 0%.

Regarding `CSc1ccc(-c2cc3ncnc(SCC(=O)O)c3s2)cc1`, the “%Inh” value is given as 7%.

Take `COc1ccc(Nc2nccc(N3CCC(NC(=O)Nc4cc(C)ccc4C)C3)n2)cc1` (centres unmarked) [GSK1379741]: the “%Inh” value is on record as 9%.

For `CC(C)(C)n1cnc2c(N)ncnc21` [SKF-97359], the “%Inh” value came out at 34%.

On to `O=C(Nc1n[nH]c2cc(-c3cccc(F)c3)ccc12)C1CC1` [SB-735464], for which the “%Inh” value was determined as 11%.

For the compound `Cc1c2ccc(N(C)c3ccnc(Nc4cccc(S(N)(=O)=O)c4)n3)cc2nn1Cc1ccccc1.Cl.Cl` [GW787226], the “%Inh” value is recorded as 0%.

`O=C(NCCNc1ccnc(Nc2ccc(F)cc2)n1)c1cc2ccccc2s1` [GSK1379874]: the “%Inh” value stood at 42%.

On to `Cc1cn2c(=O)cc(N3CCOCC3)nc2n1Cc1cccc(Cl)c1Cl` [GSK2334006], for which the “%Inh” value was determined as 10%.

Another assay concerns T2, PKAC-alpha.
T2 construct: gene PRKACA
Particulars: concentration: 1 μM, replicates: in singlicate; n = 1.
For `Cc1cccc(-c2nc(-c3ccc(S(C)(=O)=O)cc3)sc2-c2ccncc2)c1`, the “%Inh” value came to 0%.

For `Cc1ccc(NC(=O)c2ccnc(N3CCN(C)CC3)c2)cc1-c1ccc(C(=O)NCC2CC2)cc1` [GW775604], the “%Inh” value worked out at 0%.

For `COc1ccc(COc2cc(-n3cnc4ccccc43)sc2C(N)=O)cc1` [GSK1024304], the “%Inh” value turned out to be 0%.

With `Fc1ccc(-c2ncn(CCCN3CCOCC3)c2-c2ccccn2)cc1` [SB-211742], the “%Inh” value was found to be 0%.

For the compound `CCCCCc1nc2c(N)ncnc2n1CCCCC` [SKF-97255], the “%Inh” value was determined as 24%.

As to `N#Cc1c(N2CCOCC2)sc(-c2ccn[nH]2)c1-c1ccc(Cl)cc1`, the “%Inh” value is reported as 0%.

As for `O=C(Nc1cccc(-c2nn3ncccc3c2-c2ccnc(Nc3cccc(C(F)(F)F)c3)n2)c1)c1c(F)cccc1F` [GSK299495], the “%Inh” value is recorded as 12%.

Take `CC(=O)Nc1ccc(COc2ccc(Nc3ccnc4cc(-c5ccccn5)ccc34)cc2)cc1.Cl` [GW440148]: the “%Inh” value came out at 0%.

Turning to `c1ccc(-c2cc(-c3c[nH]nc3-c3ccccn3)ccn2)cc1` [GW576604], the “%Inh” value is recorded as 5%.

Regarding `O=C(c1ccc(-c2cc(-c3c[nH]nc3-c3ccccn3)ccn2)cc1)N1CCOCC1` [GW812171], the “%Inh” value was 0%.

Turning to `Nc1nc(-c2ccc3c(N)n[nH]c3c2)cc(N2CCCC2)n1` [GSK2227430], the “%Inh” value was 0%.

On to `COc1ccc(Nc2nccc(N3CCC(NC(=O)Nc4cccc(C(C)=O)c4)C3)n2)cc1` (centres unmarked) [GSK1379731], for which the “%Inh” value is reported as 2%.

`O=C1Cc2cc(Nc3nc(NCc4cccc(S(=O)(=O)C(F)(F)F)c4)ncc3C(F)(F)F)ccc2N1`: the “%Inh” value was found to be 0%.

As to `Cc1cccc(Cn2ccn3c(=O)cc(N4CCOCC4)nc23)c1` [GSK2297542], the “%Inh” value was determined as 16%.

Regarding `O=c1cc(N2CCOCC2)nc2n(Cc3cccc(F)c3)ccn12` [GSK2297430], the “%Inh” value is on record as 12%.

Take `Cc1nnc(-c2ccc3occ(-c4ccc(C(C)O)cc4)c3c2)o1` (centres unmarked): the “%Inh” value was 7%.

Regarding `O=c1cc(N2CCOCC2)nc2n(Cc3cccc4ccccc34)ccn12` [GSK2333389], the “%Inh” value came to 0%.

In the case of `Fc1ccc(-c2ncn(CCCN3CCOCC3)c2-c2cccnc2)cc1` [SB-211743], the “%Inh” value came to 0%.

As to `Cc1ccc(C(=O)NCC(N)=O)cc1-n1c(C)cc(OCc2ccc(F)cc2F)c(Br)c1=O`, the “%Inh” value amounted to 7%.

Regarding `Cn1ccc2ncnc(Oc3ccc(NC(=O)Nc4ccncc4)c(Cl)c3)c21`, the “%Inh” value came out at 1%.

As to `COc1ccc(Nc2ncc(C#N)c(Nc3ccccc3C(N)=O)n2)cc1N1CCN(C)CC1.Cl` [GSK1558669], the “%Inh” value is reported as 76%.

For `COc1ccc(S(=O)(=O)NC2CCN(c3cc(C)nc(Nc4cccc(C#N)c4)n3)CC2)cc1.O=C(O)C(F)(F)F` [GSK1653539], the “%Inh” value is 0%.

As to `c1ccc(-c2n[nH]cc2-c2ccnc3ccccc23)nc1` [GW271431], the “%Inh” value is 9%.

With `Nc1nccc(-c2c(-c3ccc(F)cc3)ncn2C2CCN(CC(F)(F)F)CC2)n1` [SB-236560], the “%Inh” value was 0%.

Regarding `COc1cc2ncn(-c3cc(OCc4sccc4Cl)c(C(N)=O)s3)c2cc1OC` [GSK448459], the “%Inh” value worked out at 0%.

Consider `O=c1cc(N2CCOCC2)nc2n(Cc3cccc(Cl)c3Cl)c(C3CC3)nn12` [GSK2358994], for which the “%Inh” value turned out to be 25%.

In the case of `CCc1nc(-c2cccc(C)c2)c(-c2ccnc(NCc3ccccc3)c2)s1`, the “%Inh” value was found to be 0%.

Take `CSc1ccc(-c2cc3ncnc(SCC(=O)O)c3s2)cc1`: the “%Inh” value is 0%.

`COc1ccc(Nc2nccc(N3CCC(NC(=O)Nc4cc(C)ccc4C)C3)n2)cc1` (centres unmarked) [GSK1379741]: the “%Inh” value amounted to 0%.

On to `CC(C)(C)n1cnc2c(N)ncnc21` [SKF-97359], for which the “%Inh” value was 0%.

For the compound `O=C(Nc1n[nH]c2cc(-c3cccc(F)c3)ccc12)C1CC1` [SB-735464], the “%Inh” value amounted to 3%.

Turning to `Cc1c2ccc(N(C)c3ccnc(Nc4cccc(S(N)(=O)=O)c4)n3)cc2nn1Cc1ccccc1.Cl.Cl` [GW787226], the “%Inh” value turned out to be 17%.

On to `O=C(NCCNc1ccnc(Nc2ccc(F)cc2)n1)c1cc2ccccc2s1` [GSK1379874], for which the “%Inh” value is given as 0%.

For the compound `Cc1cn2c(=O)cc(N3CCOCC3)nc2n1Cc1cccc(Cl)c1Cl` [GSK2334006], the “%Inh” value was 3%.
